Laboratory results from PubChem BioAssay AID1159580 (chemical genetic matrix, 2015).
“And” between values parts separate entries of the source, which are not always exact repeats. Equal entries are not always repeated. The campaign covered roughly 5,500 compounds. About 2,000 (36%) were called active. Another 18% or so got no clear call; they are omitted. Cut-off read from the data, not from the text of the source: active = normalized growth mostly below about 0.91 (no sharp cut-off); inconclusive = no clear call, values can overlap the other calls; inactive = mostly above about 0.92. Some of the results follow.

Assay: chemical genetic growth profiling, strain panel (AID 1159580);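 note: tested at 20 µM; growth read once vehicle control cultures reached saturation at 30 °C; 1 = growth at the plate median or of vehicle wells; lower values mean less growth of the strain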
Conditions: S. cerevisiae deletion strains, growth OD

Measured: normalized growth

CCN(CC)CCCC(C)Nc1ccnc2cc(Cl)ccc12 (configuration not stated)
inactive: locus YAL013W, strain DEP1, active compounds read low 1.02 and 1.01 | locus YAL021C, strain ccr4, active compounds read low 1.04 | locus YAL026C, strain drs2, active compounds read low 1.02 | locus YAL030W, strain snc1, active compounds read low 1.02 | locus YAL040C, strain CLN3, active compounds read low 1.01 | locus YBL061C, strain skt5, active compounds read low 1.03 | locus YBR009C, strain hhf1, active compounds read low 1.01 | locus YBR021W, strain FUR4, active compounds read low 0.976 | locus YBR023C, strain chs3, active compounds read low 1.03 | locus YBR171W, strain sec66, active compounds read low 1.05 | locus YBR229C, strain ROT2, active compounds read low 1.01 | locus YBR231C, strain swc5, active compounds read low 1.03 | locus YBR279W, strain paf1, active compounds read low 1.02 | locus YCL011C, strain gbp2, active compounds read low 1.04 | locus YCL016C, strain dcc1, active compounds read low 1.03 | locus YCL029C, strain bik1, active compounds read low 1.01 | locus YCL061C, strain MRC1 (second series), active compounds read low 1.01 | locus YCL069W, strain vba3, active compounds read low 1.03 | locus YCR088W, strain abp1, active compounds read low 1.02 | locus YDL005C, strain med2, active compounds read low 1.03 | locus YDL035C, strain GPR1, active compounds read low 0.995 | locus YDL040C, strain nat1, active compounds read low 1.03 | locus YDL074C, strain BRE1, active compounds read low 1.04 | locus YDL101C, strain DUN1, active compounds read low 1.04 | locus YDL134C, strain PPH21, active compounds read low 0.985 | locus YDL185W, strain tfp1, active compounds read low 1 | locus YDL192W, strain arf1, active compounds read low 1 | locus YDR001C, strain nth1, active compounds read low 1.03 | locus YDR069C, strain doa4, active compounds read low 0.998 | locus YDR101C, strain arx1, active compounds read low 0.993 | locus YDR137W, strain rgp1, active compounds read low 1.06 | locus YDR159W, strain sac3, active compounds read low 1.06 | locus YDR162C, strain NBP2, active compounds read low 1.01 | locus YDR195W, strain ref2 1.07 | locus YDR297W, strain sur2, active compounds read low 1.03 | locus YDR318W, strain mcm21, active compounds read low 1.02 | locus YDR334W, strain swr1, active compounds read low 1.03 | locus YDR335W, strain msn5, active compounds read low 1.03 | locus YDR363W, strain ESC2, active compounds read low 1.01 | locus YDR388W, active compounds read low 1.01 | locus YDR392W, strain spt3, active compounds read low 0.937 | locus YDR502C, strain sam2, active compounds read low 0.995 | locus YEL003W, strain gim4, active compounds read low 1.03 | locus YEL037C, strain rad23, active compounds read low 1.03 | locus YEL061C, strain CIN8 (second series), active compounds read low 1.03 | locus YEL061C, strain CIN8, active compounds read low 1.01 | locus YER002W, strain NOP16, active compounds read low 0.994 | locus YER015W, strain faa2, active compounds read low 1.03 | locus YER016W, strain bim1, active compounds read low 1 | locus YER110C, active compounds read low 1.02 | locus YER111C, strain swi4, active compounds read low 1.04 | locus YER155C, strain BEM2 (second series), active compounds read low 0.966 | locus YER155C, strain BEM2, active compounds read low 1.01 | locus YER167W, strain BCK2, active compounds read low 1.01 | locus YFR010W, strain ubp6, active compounds read low 1.03 | locus YGL078C, strain dbp3, active compounds read low 1.02 | locus YGL086W, strain mad1, active compounds read low 0.996 | locus YGL167C, strain pmr1, active compounds read low 1.04 | locus YGL173C, strain kem1, active compounds read low 1.04 | locus YGL227W, strain vid30, active compounds read low 1.03 | locus YGL240W, strain doc1, active compounds read low 1.03 | locus YGL248W, strain PDE1, active compounds read low 1.04 | locus YGL253W, strain hxk2, active compounds read low 1.01 | locus YGR135W, strain pre9, active compounds read low 1.04 | locus YGR252W, strain gcn5, active compounds read low 1.02 | locus YHR013C, strain ard1, active compounds read low 0.965 | locus YHR027C, strain rpn1, active compounds read low 1.03 | locus YHR030C, strain SLT2, active compounds read low 1 and 0.96 | locus YHR079C, strain IRE1 (second series), active compounds read low 1.01 | locus YHR079C, strain IRE1, active compounds read low 0.961 | locus YHR094C, strain hxt1, active compounds read low 1.01 | locus YHR129C, strain ARP1, active compounds read low 1.02 | locus YHR142W, strain chs7, active compounds read low 1.04 | locus YHR200W, strain rpn10, active compounds read low 1.01 | locus YIL066C, strain RNR3, active compounds read low 1.02 | locus YIL073C, strain SPO22, active compounds read low 1.01 | locus YIL125W, strain kgd1, active compounds read low 1 | locus YIR030C, strain dcg1, active compounds read low 1 | locus YJL092W, strain hpr5, active compounds read low 1.02 | locus YJL095W, strain BCK1 (second series), active compounds read low 1.03 | locus YJL095W, strain BCK1, active compounds read low 1.07 and 0.962 | locus YJL115W, strain asf1, active compounds read low 1.05 | locus YJL129C, strain trk1, active compounds read low 1.02 | locus YJL134W, strain LCB3, active compounds read low 1.01 | locus YJL154C, strain vps35, active compounds read low 1.02 | locus YJL164C, strain tpk1, active compounds read low 1.02 | locus YJL166W, strain qcr8, active compounds read low 1 | locus YJL168C, strain set2, active compounds read low 1.01 | locus YJL187C, strain SWE1 (second series), active compounds read low 1.05 | locus YJL187C, strain SWE1, active compounds read low 1.03 | locus YJR043C, strain POL32, active compounds read low 0.981 | locus YJR066W, strain TOR1, active compounds read low 0.979
